Reference: PubChem BioAssay AID709 (SRMLSC, 2007)
Out of some 65,000 compounds screened, about 3,600 (5.5%) were called active.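 The calls were made as follows: active = at 10 µM, mean starting fluorescence two-fold or more over control wells; inactive = the rest.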 The list comes from a sample in which actives are over-represented; it also holds similar structures and randomly drawn compounds.

experiment: intrinsic fluorescence of library compounds, ex339/em460 – biochemical, MLSMR library, data from DPM-DC assay, artefact control, profiling panel (AID 709); settings: compound autofluorescence, ex339/em460 nm, NADH buffer; at 10 µM; stronger effect = higher value; 1 = no-compound wells, NADH background;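 also: signal is the first read of a kinetic run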

SMILES | fluorescence fold increase
CCOC(=O)c1cc2cc(C)ccc2[nH]1 | 1.67 (inactive)
CCc1ccc(NC(=O)CSc2nnc(-c3cnccn3)n2Cc2ccco2)cc1 | 1.06 (inactive)
NC(=O)CSc1oc(-c2cccs2)nc1S(=O)(=O)c1ccccc1 | 1.22 (inactive)
CCOc1ccc2nc(NC(=O)CSc3nc4c(c(=O)n(C)c(=O)n4C)n3CC)sc2c1 | 1.12 (inactive)
Cc1ccc(C(C)C)c(OCc2nnc(SCC(=O)Nc3nccs3)n2C)c1 | 1.13 (inactive)
O=C(CSc1nnc(-c2ccc(NS(=O)(=O)c3ccccc3)cc2)o1)NCC1CCCO1 (stereo unspecified) | 1.01 (inactive)
O=C(NCc1ccco1)c1cccn2c(=O)c3cc(Br)ccc3nc12 | 2.53 (active)
CCC1CCCCN1C(=O)Nc1cccc(NC(=O)N2CCCCC2CC)c1 (stereo unspecified) | 1.13 (inactive)
NC(=O)CSC1=Nc2ccccc2C2=NC(CCC(=O)NCc3ccc(F)cc3)C(=O)N12 (stereo unspecified) | 3.51 (active)
COc1ccc(/C(O)=C2/C(=O)C(=O)N(c3nc(C)c(C)s3)C2c2ccco2)cc1 (stereo unspecified) | 1.08 (inactive)
COc1ccc(CSc2nc(N3CCOCC3)c3c(c2C#N)CC(C)(C)OC3)cc1 | 1.08 (inactive)
CCC1(C)N(O)C(C)(C)C(c2ccc(OC)cc2)=[N+]1[O-] (stereo unspecified) | 1.08 (inactive)
COc1ccc(CCn2c(-c3ccco3)nc3nc4ccccc4nc32)cc1OC | 1.07 (inactive)
CCOC(=O)CCc1c(C)c2ccc(OCc3nn[nH]n3)c(C)c2oc1=O | 3.81 (active)
CC(=O)Cc1nsc(NC(=O)c2ccc(COc3ccc(C)cc3)o2)n1 | 1.06 (inactive)
CN1CCc2c(sc3c2c(NCc2ccco2)nc2nnnn23)C1 | 2.08 (active)
O=C(Nc1cccc(NC(=O)N2CCN(c3ccccc3)CC2)c1)N1CCN(c2ccccc2)CC1 | 1.06 (inactive)
Cc1nc2ccccc2cc1O | 2.48 (active)
CC(c1nnc(SCC(=O)Nc2sccc2C#N)n1-c1ccc(Cl)cc1)N(C)C (stereo unspecified) | 1.06 (inactive)
COc1ccc(C(=O)OCC(=O)c2ccc(C)c(S(=O)(=O)N3CCOCC3)c2)cc1OC | 1 (inactive)
CC(C)C[C@H](NC(=O)[C@@H]1O[C@H]1C(=O)O)C(=O)NCCCCN=C(N)N | 1.01 (inactive)
CCOc1ccc2[nH]c(=O)c(CN(Cc3nnnn3Cc3ccccc3)CC3CCCO3)cc2c1 (stereo unspecified) | 2.24 (active)
Cc1cc(=O)[nH]c(SCC(N)=O)c1C#N | 1.12 (inactive)
O=C(CSC1=Nc2ccccc2C2=NC(c3ccccc3)C(=O)N12)NCC1CCCO1 (stereo unspecified) | 2.12 (active)
Cn1c2ccccc2c2c(C(=O)N3CCN(c4ccc(F)cc4)CC3)cn(C3CCCC3)c(=O)c21 | 1.57 (inactive)
COC(=O)c1c(-c2ccc(C)cc2)csc1N | 1.09 (inactive)

SMILES | fluorescence fold increase
CC(=O)NC(Cc1ccc(F)cc1)C(=O)O (stereo unspecified) | 1.02 (inactive)
CCCC(=O)Nc1cc(OCC)c(NC(=O)NC2CCCCC2)cc1OCC | 1.11 (inactive)
COc1ccc2c(c1)CCc1c(C(=O)N3CCCC3)noc1-2 | 1.1 (inactive)
CCOC(=O)N1CCN(C(=O)c2cc3c(ccc4ccccc43)oc2=O)CC1 | 3.93 (active)
COc1ccc(OCC(=O)N2CCOCC2)cc1 | 1.05 (inactive)
CC(=O)c1cccc(NC(=O)c2ccncc2)c1 | 1.03 (inactive)
CCOC(=O)c1cc(NC(=O)c2cccnc2)cc(C(=O)OCC)c1 | 1.12 (inactive)
CCOc1cc2[nH]c(=S)n(CCCN3CCCC3=O)c(=O)c2cc1OCC | 1.07 (inactive)
Cc1cccc2cc(CN(Cc3nnnn3Cc3ccccc3)C3CCCC3)c(=O)[nH]c12 | 1.03 (inactive)
CCNCc1cc2cc(C)ccc2[nH]c1=O | 1.39 (inactive)
Cn1nc(-c2ccc(Cl)cc2)c2cc(C(=O)NCc3ccco3)sc21 | 2.11 (active)
COc1ccc(C(=O)NCCc2ccc(S(N)(=O)=O)cc2)cc1OC | 1.15 (inactive)
COc1ccc(CCNC(=O)CSc2nnc(-c3cccc(F)c3)o2)cc1OC | 1.07 (inactive)
CSc1ccc(-c2c(C#N)c(N)nc3c2c(C)nn3-c2ccccc2)cc1 | 3.9 (active)
CN(C(=O)C1CCOC1)c1nnc(-c2cccnc2)s1 (stereo unspecified) | 1.03 (inactive)
C=CCN(CC=C)C(=O)CN1C(=O)c2ccccc2C1=O | 1.04 (inactive)
COc1cc(OC)c(C(=O)NC2CC(C)(C)NC(C)(C)C2)cc1OC | 1.16 (inactive)
c1ccc(Nc2n[nH]nc2-c2ccccc2)cc1 | 1.07 (inactive)
CC(=O)c1cc(C#N)c(SCC(=O)C(C)(C)C)nc1C | 1.08 (inactive)
Cc1cccc(N)c1SC1CCCCC1O (stereo unspecified) | 1.03 (inactive)
CN(C)CCCNC(=O)c1ccc2[nH]c3ccccc3c2c1 | 3.36 (active)
Cc1cc(C)c(C#N)c(SCc2ccc3c(c2)OCO3)n1 | 1.09 (inactive)
COc1ccc(C(C(O)C(=O)c2c[nH]c3ccccc23)N2CCN(c3ccccc3)CC2)cc1 (stereo unspecified) | 1.15 (inactive)
CCC(C)(C)n1nnnc1C(c1cccs1)N1CCN(c2nc3ccccc3s2)CC1 (stereo unspecified) | 1.35 (inactive)
O=C(Oc1ccc(-c2nc(-c3ccccn3)no2)cc1)c1ccccc1 | 1.09 (inactive)
CN1C(=O)c2ccc(NC(=O)C3CCCCC3)cc2C1=O | 4.96 (active)

SMILES | fluorescence fold increase
CN1CCN(Cc2nc3c(c(=O)n(C)c(=O)n3C)n2Cc2cccc3ccccc23)CC1 | 1.12 (inactive)
O=C(NCCN1CCOCC1)[C@H](Cc1ccccc1)N1C(=O)c2ccccc2C1=O | 2.12 (active)
Cn1c(=O)[nH]c(=O)c2c1nc(Br)n2CCCCSc1nc2ccccc2o1 | 1.1 (inactive)
C#CCNc1nc(C(C)C)nc2c1nnn2Cc1ccccc1F | 1.04 (inactive)
CC(Sc1nc2ccccc2c(=O)n1Cc1ccco1)C(=O)c1ccccc1 (stereo unspecified) | 1.1 (inactive)
CCOC(=O)CSc1nnc(-c2ccco2)n1C | 1.04 (inactive)
Cc1ccc(Cn2ccc(NC(=O)c3cc(C(C)C)on3)n2)cc1 | 1.08 (inactive)
COc1cc2cc(CN(CCN3CCCC3)C(=O)Nc3ccccc3Cl)c(=O)[nH]c2cc1OC | 2.13 (active)
Cc1ccccc1NC(=O)c1ccccc1 | 1.09 (inactive)
O=C(CSc1nc2c(cnn2-c2ccc(F)cc2)c(=O)[nH]1)N1CCCCCC1 | 1.11 (inactive)
CNC(=O)c1cc2c(ccc3ccccc32)oc1=N | 2.32 (active)
CCc1cc(=O)oc2cc(OCC(=O)N3CCCc4ccccc43)ccc12 | 1.26 (inactive)
CCOC(=O)N1CCN(S(=O)(=O)c2cc3c(cc2C)NC(=O)CO3)CC1 | 1.11 (inactive)
Cc1cccc(NC(=O)CN2CCCN(S(=O)(=O)c3ccc(Br)s3)CC2)c1 | 1.1 (inactive)
O=C(CCn1c(=S)[nH]c2ccccc2c1=O)NCCCN1CCCC1=O | 0.98 (inactive)
CCOC(=O)CCc1c(C)c(C#N)c2[nH]c3ccccc3n2c1=O | 2.29 (active)
COc1ccc2[nH]c(=O)c(-c3noc(-c4ccc(F)cc4)n3)cc2c1 | 1.38 (inactive)
O=C(Nc1cnn(Cc2ccc(Cl)cc2)c1)C1CCCC1 | 1.03 (inactive)
O=S(=O)(NCCNS(=O)(=O)c1ccccc1)c1ccccc1 | 1.04 (inactive)
CCCOC(=O)CC1C(=O)NCCN1Cc1ccc(F)cc1 (stereo unspecified) | 1.06 (inactive)
Cc1ccc(OCc2nc(C#N)c(N3CCCC3)o2)cc1 | 1.03 (inactive)
CCOc1ccc(-n2c(SC(C)C(=O)OC)nc3c(c2=O)SCC3)cc1 (stereo unspecified) | 1.06 (inactive)
CCOC(=O)C1CCCCN1Cc1ccc(OC)c(OC)c1OC (stereo unspecified) | 1.06 (inactive)
CNC(=O)Nc1cc(C(C)(C)C)no1 | 1.07 (inactive)
CCN(CC)S(=O)(=O)c1ccc2[nH]cc(C(=O)NCCc3ccccc3)c(=O)c2c1 | 1.58 (inactive)
Cc1ccc(C(=O)N2CCN(C3CCCCC3)CC2)s1 | 1.14 (inactive)

SMILES | fluorescence fold increase
COc1ccc2oc(C)c(NC(C)=O)c2c1 | 1.06 (inactive)
COCCn1c(C)cc(C(=O)CSc2ncnc3sc4c(c23)CCC4)c1C | 1.55 (inactive)
CCOc1ccc(N(CC(=O)OC)S(=O)(=O)c2c(C)noc2C)cc1 | 1.1 (inactive)
Cc1occc1C(=O)Nc1cccc(Cn2cccn2)c1 | 1.14 (inactive)
CCN1CCc2c(C#N)c(NCc3ccccc3)nc(NCCO)c2C1 | 2.3 (active)
Cc1ccc(C(=O)NCC2CCCO2)o1 (stereo unspecified) | 1.14 (inactive)
O=C(N1CCOCC1)N(Cc1ccccc1)c1ccccn1 | 1.08 (inactive)
CCCCNC(=O)c1c[nH]c2ccc(S(=O)(=O)Nc3ccc(OCC)cc3)cc2c1=O | 1.15 (inactive)
CCOc1ccccc1-n1c(SCC(=O)N2CCCC2)nnc1-c1ccoc1C | 1.07 (inactive)
COc1ccc(C2CC(c3ccc(C)cc3)Nc3ncnn32)cc1 (stereo unspecified) | 1.03 (inactive)
COc1cccc(C(=O)c2cc3ccc(O)cc3oc2=O)c1 | 1.05 (inactive)
COc1ccc(CCNC(=O)c2ccc3c(c2)NC(=O)C(N2CCOCC2)S3)cc1OC (stereo unspecified) | 1.05 (inactive)
COc1ccc(-c2cn3ccsc3n2)cc1 | 1.08 (inactive)
CCCOP(=O)(c1ccc(N(C)C)cc1)C(O)c1cc(OC)c(OC)c(OC)c1 (stereo unspecified) | 1.13 (inactive)
CCOC(=O)C1CCN(C(=O)Cn2cc(C#N)c3ccccc32)CC1 | 1.19 (inactive)
CCOc1ccc2nc(NCCNS(=O)(=O)c3ccccc3)c(C#N)cc2c1 | 3.3 (active)
CCN(CC)Cc1c(C(=O)OC)nnn1-c1nonc1N | 1.05 (inactive)
COc1ccc2oc(=O)c(C(=O)N3CCN(c4ccccc4F)CC3)cc2c1 | 1.41 (inactive)
CC(C)C1N=C2c3ccccc3N=C(SCC(=O)c3ccc(O)c(O)c3)N2C1=O (stereo unspecified) | 1.21 (inactive)
O=C(C1CCN(S(=O)(=O)Cc2ccccc2)CC1)N1CCCc2ccccc21 | 1.08 (inactive)
CCCCCC(=O)Nc1ccc2oc(-c3ccncc3)nc2c1 | 3.72 (active)
CCOC(=O)CSc1nccc(N(C)C)c1C#N | 1.09 (inactive)
COc1ccc(-n2ncc3c(N4CCCc5ccccc54)ncnc32)cc1 | 2.48 (active)
